The list is not random: actives were taken first. Their share in the collection is about 1.4%.
EPAC2 ag: EPAC2 (human) agonism; Q8WZA2; EPAC2 activation, biochemical qHTS; response scale: 100% = 6.5 mM cAMP response; Potency, µM (series often up to 154 µM), hits mostly activators; 0.079% of 360,000 active; also: nearly all actives have a fitted effect of over 50% in size
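Compounds were added across a concentration range to EPAC2 (100 nM), RAP1B-BODIPY-GDP (250 nM) and GDP (50 uM). After 5 min at room temperature, fluorescence was recorded at 5-min intervals for 30 min.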
EPAC1 antagonist: antagonists of human EPAC1 | O95398 | EPAC1 GEF assay, Rap1b-BODIPY-GDP exchange fluorescence | Potency, µM (doses to about 115 µM), most hits filed as inhibitors | 0.14% of 360,000 active; also: nearly all actives have a fitted effect of over 50% in size
Target sequence (O95398 whole entry, looked up): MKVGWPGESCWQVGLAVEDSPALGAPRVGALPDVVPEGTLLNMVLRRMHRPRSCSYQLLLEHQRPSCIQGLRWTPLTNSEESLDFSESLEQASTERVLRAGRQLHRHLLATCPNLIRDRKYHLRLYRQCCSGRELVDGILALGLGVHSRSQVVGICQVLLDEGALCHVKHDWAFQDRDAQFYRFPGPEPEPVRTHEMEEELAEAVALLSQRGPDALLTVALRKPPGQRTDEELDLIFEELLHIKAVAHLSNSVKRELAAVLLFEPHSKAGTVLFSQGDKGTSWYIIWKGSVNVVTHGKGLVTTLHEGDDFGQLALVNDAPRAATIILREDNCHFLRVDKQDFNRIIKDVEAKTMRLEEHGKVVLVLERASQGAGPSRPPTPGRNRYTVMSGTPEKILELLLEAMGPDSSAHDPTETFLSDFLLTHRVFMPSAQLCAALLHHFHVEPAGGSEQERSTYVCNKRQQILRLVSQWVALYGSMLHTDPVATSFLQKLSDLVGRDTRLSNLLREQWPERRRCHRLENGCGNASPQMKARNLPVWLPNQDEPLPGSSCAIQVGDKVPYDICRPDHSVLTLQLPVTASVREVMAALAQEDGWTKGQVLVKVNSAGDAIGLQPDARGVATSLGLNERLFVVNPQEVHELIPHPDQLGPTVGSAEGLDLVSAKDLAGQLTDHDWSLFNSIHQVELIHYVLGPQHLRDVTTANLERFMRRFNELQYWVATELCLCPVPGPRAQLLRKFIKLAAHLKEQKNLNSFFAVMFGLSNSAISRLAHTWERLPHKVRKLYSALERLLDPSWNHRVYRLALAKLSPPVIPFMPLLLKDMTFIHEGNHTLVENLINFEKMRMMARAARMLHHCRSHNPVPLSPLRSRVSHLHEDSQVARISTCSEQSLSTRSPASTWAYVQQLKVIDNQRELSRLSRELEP
EPAC1 agonist: EPAC1 (human) agonism. EPAC1 agonist qHTS, biochemical assay; response scale: 100% = response to 6.5 mM cAMP. AID 720707. 0.073% of 360,000 active. Potency, µM (titrated, usually from 154 µM), hits mostly activators; also: nearly all actives have a fitted effect of over 60% in size
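Compounds were pinned as a concentration titration into mixtures of EPAC1 (100 nM), BODIPY-GDP-loaded Rap1B (250 nM) and GDP (50 uM). After 5 min at room temperature, fluorescence was followed for 30 min; activity was scaled to 6.5 mM cAMP.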
EPAC2 antagonist: blocks human EPAC2 exchange factor; Q8WZA2; 0.18% of 360,000 active; EPAC2 GEF exchange of Rap1B-BODIPY-GDP, fluorescence; Potency, µM (titrated, usually from 114 µM), most hits filed as inhibitors; AID 720708; also: nearly all actives have a fitted effect of over 45% in size
KCNH2 3.1 inh: inhibitors of human KCNH2 3.1 potassium channel isoform. U2OS KCNH2 3.1, thallium flux FluxOr; stronger effect = lower value. AID 720553. activity change, % (tested at about 1.8 µM). 0.95% of 340,000 active;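 active = maximum activity change below -70%; inconclusive = maximum activity change from -70% to -50%; inactive = maximum activity change above -50%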;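 also: thallium influx rate constant from kinetic fluorescence after stimulation buffer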
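Thallium flux via FluxOr fluorescence (Red40 quencher, 45 min loading) in U2OS cells virally expressing the KCNH2 3.1 isoform (1.77 x 10^8 /mL virus, overnight at 37 C). Rate constants from 2-min kinetic reads post-stimulation, normalised to positive and negative controls.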
hERG WT inh: KCNH2 (human, wildtype) channel inhibition | Q12809 | U2OS, BacMam KCNH2, thallium flux FluxOr; stronger effect = lower value | activity change, % at 1.84 µM | 0.37% of 340,000 active | AID 720551;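 active = maximum activity change below -70%; inconclusive = maximum activity change between -70% and -50%; inactive = maximum activity change above -50%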
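U2OS cells were transduced with wild-type KCNH2 virus (2.03 x 10^8 / mL) for 4 h at room temperature, then cultured overnight at 37 C. Thallium flux was read with FluxOr dye. Rate constants were normalized to DMSO controls.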
A number is an active result. Unless noted, calls follow the shape of the dose curve; as a rule, active = well fitted curve in the direction sought with a large enough effect; inconclusive = small, poorly fitted or top-dose-only effect, or another doubt; inactive = no such curve, though single readings can be large; an effect the other way counts as inactive or inconclusive.

Screening CCOc1ccc(C(=O)N[C@H](C(=O)Nc2ccc(S(=O)(=O)Nc3nccs3)cc2)C(C)C)cc1 returned EPAC2 ag inactive, EPAC1 antagonist inactive, EPAC1 agonist inactive, EPAC2 antagonist inactive, KCNH2 3.1 inh inactive and hERG WT inh inactive.
Screening CCN(CC)CCCN(C(=O)c1cccc(C)c1)c1nc(-c2ccc(OC)cc2)cs1 returned EPAC2 ag inactive, EPAC1 antagonist inactive, EPAC1 agonist inactive, EPAC2 antagonist inactive, KCNH2 3.1 inh -72.7 and hERG WT inh -80.8.
COc1ccc(N(Cc2cc3ccccc3[nH]c2=O)S(C)(=O)=O)cc1 was read as EPAC2 ag inactive, EPAC1 antagonist inactive, EPAC1 agonist inactive, EPAC2 antagonist inactive, KCNH2 3.1 inh inactive and hERG WT inh inactive.
For O=C(COC(=O)/C=C/c1ccc(OC(F)F)cc1)Nc1cccc(S(=O)(=O)N2CCCC2)c1 the results were EPAC2 ag inactive, EPAC1 antagonist inactive, EPAC1 agonist inactive, EPAC2 antagonist inactive, KCNH2 3.1 inh -85 and hERG WT inh inactive.
COc1ccccc1CNC(=O)C[C@H]1CC[C@@H]2[C@H](COC[C@H](O)CN2Cc2ccc3c(c2)OCO3)O1 was read as EPAC2 ag inactive, EPAC1 antagonist inactive, EPAC1 agonist inactive and EPAC2 antagonist inactive.
Screening COc1ccc(CN2CCC(Oc3cc(C(=O)NC4CC4)ccc3OC)CC2)c(O)c1 returned EPAC2 ag inactive, EPAC1 antagonist inactive, EPAC1 agonist inactive, EPAC2 antagonist inactive, KCNH2 3.1 inh -94 and hERG WT inh -109.
C/C(=N/NC(=O)CN1CCN(Cc2ccccc2)CC1)c1ccc([N+](=O)[O-])cc1 was read as EPAC2 ag inactive, EPAC1 antagonist inactive, EPAC1 agonist inactive, EPAC2 antagonist inactive, KCNH2 3.1 inh -79 and hERG WT inh inactive.
Screening CCC(Sc1nc2cc3c(cc2c(=O)n1Cc1ccco1)OCO3)C(=O)Nc1cccc(OC)c1 (stereo not given) returned EPAC2 ag inactive, EPAC1 antagonist inactive, EPAC1 agonist inactive, EPAC2 antagonist inactive, KCNH2 3.1 inh -87.5 and hERG WT inh inconclusive.
`COc1ccc(/C=C/C(=O)Nc2cccc(S(=O)(=O)N3CCOCC3)c2)cc1OC` gave EPAC2 ag inactive, EPAC1 antagonist inactive, EPAC1 agonist inactive, EPAC2 antagonist inactive, KCNH2 3.1 inh inactive and hERG WT inh inactive.
Screening CCCCn1c(SCC(=O)c2c(N)n(C3CC3)c(=O)[nH]c2=O)nc2cc(S(N)(=O)=O)ccc21 returned EPAC2 ag inactive, EPAC1 antagonist inactive, EPAC1 agonist inactive, EPAC2 antagonist inactive, KCNH2 3.1 inh inactive and hERG WT inh inactive.
COc1cc(/C=C/C(=O)c2ccc3c(c2)OCCO3)cc(Br)c1OCC(=O)N(C)C was read as EPAC2 ag inactive, EPAC1 antagonist 79.4µM, EPAC1 agonist inactive, EPAC2 antagonist inactive, KCNH2 3.1 inh inactive and hERG WT inh inactive.
`N#CC1=C(N)NC(SCC(=O)Nc2ccc(Br)cc2)=C(C#N)C12CCCCC2` gave EPAC2 ag inactive, EPAC1 antagonist inactive, EPAC1 agonist inactive, EPAC2 antagonist inactive, KCNH2 3.1 inh inactive and hERG WT inh -146.
Screening CCN(CC)CCCN(C(=O)c1cccs1)c1nc(-c2ccc(OC)cc2)cs1 returned EPAC2 ag inactive, EPAC1 antagonist inactive, EPAC1 agonist inactive, EPAC2 antagonist inactive, KCNH2 3.1 inh inconclusive and hERG WT inh inactive.
Cc1ccc2nc(CCc3nc4ccc(C)cc4[nH]3)[nH]c2c1 was read as EPAC2 ag inactive, EPAC1 antagonist inactive, EPAC1 agonist inactive, EPAC2 antagonist inactive, KCNH2 3.1 inh inactive and hERG WT inh inactive.
`O=C(NC1CCN(CC(=O)N(c2ccccc2)c2ccccc2)CC1)c1ccc([N+](=O)[O-])cc1` gave EPAC2 ag inactive, EPAC1 antagonist inactive, EPAC1 agonist inactive, EPAC2 antagonist inactive, KCNH2 3.1 inh -111 and hERG WT inh -77.
COc1cccc(CNC(=O)c2ccc(CS(=O)Cc3ccccc3Cl)o2)c1 (stereo not given) was read as EPAC2 ag inactive, EPAC1 antagonist inactive, EPAC1 agonist inactive, EPAC2 antagonist inactive, KCNH2 3.1 inh -81 and hERG WT inh inactive.
`CCOC(=O)[C@H]1[C@H]2COc3ccc(C)cc3[C@@H]2N2C(=O)c3ccc(F)cc3NC(=O)[C@@]12C` gave EPAC2 ag inactive, EPAC1 antagonist inactive, EPAC1 agonist inactive, EPAC2 antagonist inactive, KCNH2 3.1 inh inactive and hERG WT inh inactive.
COc1ccc(CN(C)CC(O)COC(c2ccccc2)c2ccccc2)c(OC)c1OC (stereo not given) was read as EPAC2 ag inactive, EPAC1 antagonist inactive, EPAC1 agonist inactive, EPAC2 antagonist inactive, KCNH2 3.1 inh -86 and hERG WT inh inconclusive.
`CC1(C(=O)Nc2ccc3c(c2)OCCO3)CN(S(C)(=O)=O)CC(=O)N1CCCn1ccnc1` (stereo not given) gave EPAC2 ag inactive, EPAC1 antagonist inactive, EPAC1 agonist inactive and EPAC2 antagonist inactive.
Screening COc1ccc(CN2CCC(C(=O)c3ccc(F)cc3)CC2)cc1 returned EPAC2 ag inactive, EPAC1 antagonist inactive, EPAC1 agonist inactive, EPAC2 antagonist inactive, KCNH2 3.1 inh -73 and hERG WT inh inactive.
`CCN(CC(=O)NC1CC1)S(=O)(=O)c1ccccc1` gave EPAC2 ag inactive, EPAC1 antagonist inactive, EPAC1 agonist inactive, EPAC2 antagonist inactive, KCNH2 3.1 inh inactive and hERG WT inh inactive.
CCc1ccc(NC(=O)[C@H](NC(=O)[C@@H]2Cc3ccccc3CN2)c2ccccc2)cc1 was read as EPAC2 ag inactive, EPAC1 antagonist inconclusive, EPAC1 agonist inactive, EPAC2 antagonist inactive, KCNH2 3.1 inh inactive and hERG WT inh -88.
Screening CCOC(=O)C1(CCOc2ccccc2)CCN(Cc2ccc(C)o2)CC1 returned EPAC2 ag inactive, EPAC1 antagonist inactive, EPAC1 agonist inactive, EPAC2 antagonist inactive, KCNH2 3.1 inh inactive and hERG WT inh inactive.
Screening Cc1noc(/C=C/c2cccnc2)c1[N+](=O)[O-] returned EPAC2 ag inactive, EPAC1 antagonist inactive, EPAC1 agonist inactive, EPAC2 antagonist inactive, KCNH2 3.1 inh inactive and hERG WT inh inactive.
`Cc1cc(CN(C)C(=O)CC2C(=O)NCCN2Cc2c(F)cccc2Cl)n[nH]1` (stereo not given) gave EPAC2 ag inactive, EPAC1 antagonist inactive, EPAC1 agonist inactive, EPAC2 antagonist inactive, KCNH2 3.1 inh inactive and hERG WT inh -79.
`COCCn1c(N)c(C(=O)NCC2CCCO2)c2nc3ccccc3nc21` (stereo not given) gave EPAC2 ag inactive, EPAC1 antagonist inconclusive, EPAC1 agonist inactive, EPAC2 antagonist inactive, KCNH2 3.1 inh inactive and hERG WT inh inactive.
O=C1c2ccccc2-c2onc3ccc(NCCCn4ccnc4)c1c23 was read as EPAC2 ag inactive, EPAC1 antagonist inactive, EPAC1 agonist 100µM, EPAC2 antagonist inactive, KCNH2 3.1 inh inactive and hERG WT inh inactive.
CC(C)NC(=O)C1(C)CSCC(=O)N1C1CC1 (stereo not given) was read as EPAC2 ag inactive, EPAC1 antagonist inactive, EPAC1 agonist inactive and EPAC2 antagonist inactive.
